Assay results published in PubChem BioAssay (NCATS).
Inconclusive results are not listed. Calls of active or inactive are those of the source. Unless noted, the rule behind the calls is not given here.

Assays:
[1] = qHTS profiling of the MIPE4 collection as inhibitors of Plasmodium falciparum (3D7) proliferation (AID 743344);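 note: scaled between DMSO vehicle wells and 0.29 µM artemisinin as full inhibition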; conditions: P. falciparum 3D7 in erythrocytes, SYBR Green DNA fluorescence, 72 h; at 28.5 µM unless noted
Procedure, shortened: (§1)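 Parasite DNA was quantified by SYBR Green I fluorescence (ex 485, em 535 nm) after overnight lysis in saponin/Triton buffer at room temperature. Cultures at 0.3% parasitemia and 2.5% hematocrit were first exposed to compound for 72 h at 37 C; signals were normalised to artemisinin (0.29 uM) and vehicle wells.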

[2] = qHTS profiling of the MIPE4 collection as inhibitors of Plasmodium falciparum (DD2) proliferation (AID 743345); conditions: P. falciparum Dd2 in erythrocytes, SYBR Green DNA, 72 h; at 28.5 µM unless noted
Procedure, shortened: as §1

[3] = qHTS profiling of the MIPE4 collection as inhibitors of Plasmodium falciparum (DD2) proliferation (Rep 2) (AID 743346); conditions: P. falciparum Dd2 in erythrocytes, SYBR Green DNA, 72 h; at 28.5 µM unless noted
Procedure, shortened: as §1

[4] = qHTS profiling of the MIPE4 collection as inhibitors of Plasmodium falciparum (HB3) proliferation (AID 743347);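 note: plate controls were DMSO vehicle wells for no effect and artemisinin wells for full effect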; conditions: P. falciparum HB3 in erythrocytes, SYBR Green DNA, 72 h; at 28.5 µM unless noted
Procedure, shortened: as §1

[5] = High-throughput drug toxicity screening in the BPDCN cell line Gen2.2 (AID 1224824); conditions: Gen2.2 BPDCN cells; at 45.8 µM (top of the series) unless noted;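 note: cells exposed to compounds for 48 h before reading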
Procedure, shortened: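 Gen2.2, 500 cells/well, phenol red-free RPMI/10% FBS/Pen-Strep; 48 h cpd, 37 °C/5% CO2; CTG lum, 15 min RT. Norm: DMSO = 100%, bortezomib 9.2 uM final = 0%.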

[6] = High-throughput drug toxicity screening in the BPDCN cell line Cal-1 (AID 1224825); conditions: Cal-1 BPDCN cell viability, qHTS; at 45.8 µM (top of the series) unless noted;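 note: cells exposed to compounds for 48 h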
Procedure, shortened: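 Percent activity derived from CellTiter-Glo luminescence, scaling DMSO to 100% and 9.2 uM final bortezomib to 0%. BPDCN Cal-1 cells (500/well, RPMI plus 10% FBS) incubated with compounds 48 hours at 37C before reading.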

[7] = qHTS assay for measurement of the activity of small molecule inhibitors on Zika virus induced Caspase-3 activity in human iPSC derived neural progenitor cells (hNPCs) (AID 1224857; active = well fitted inhibition curve with a large enough effect; note: nearly all actives have a fitted effect of over 65% in size; note: potency is the fitted concentration of half-maximal effect); conditions: hNPCs ZIKV-induced caspase-3/7, Caspase-Glo luminescence, 6 h; series mostly up to 45.7 µM
Procedure, shortened: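 Percent inhibition of virus-induced caspase-3/7 luminescence (Caspase-Glo), scaled between uninfected cells and Zika-infected cells. hNPCs received compound 1 hr before ZIKV at 2 FFU/cell, with 6 hours infection at 37 C.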

[8] = qHTS assay for measurement of the activity of small molecule inhibitors on Zika virus induced Caspase-3 activity in human astrocytoma cells (AID 1224859; active = well fitted inhibition curve with a large enough effect; note: potency is the fitted concentration of half-maximal effect); conditions: SNB-19 ZIKV-induced caspase-3/7, luminescence, 6 h; series mostly up to 45.7 µM
Procedure, shortened: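 Luminescent caspase-3/7 read-out (30 min reagent, room temperature) in human SNB-19 cells infected 6 h with ZIKV (2 FFU/cell) after 1 h compound pre-incubation; Data were normalised to uninfected and infected wells.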

Compound	parasite growth, % of DMSO control [1]	parasite growth remaining, % of DMSO control (lower = more inhibition) [2]	parasite growth, % of control (lower = inhibition) [3]	growth, % of control [4]	cell viability, % of control (lower = more cytotoxic) [5]	viability (% of control) [6]	Potency [7]	Potency [8]
O=C(Nc1ncc(SCCN2CCCC2)s1)[C@]1(c2ccc(S(=O)(=O)C3CC3)cc2)C[C@@H]1C1CCCCC1	6.74%	7.78%	20.2%	10.1%	116%	92.3%	inactive	inactive
C=CC(=O)Nc1cccc(Sc2nc(Nc3ccc(N4CCN(C)CC4)cc3)ncc2Cl)c1	4.12%	10.2%	6.26%	1.99%	8.4%	2.56%	inactive	inactive
CC(C)C[C@@H](N)[C@H](O)C(=O)N[C@H](C(=O)N[C@H](C(=O)N[C@@H](CC(=O)O)C(=O)O)C(C)C)C(C)C	102%	–	127%	–	128%	104%	inactive	inactive
Cc1ccc(C(=O)N(CCCN)[C@@H](c2oc3cc(Cl)ccc3c(=O)c2Cc2ccccc2)C(C)C)cc1	4.68%	8.7%	8.99%	5.08%	8.98%	3.72%	inactive	inactive
Cc1nc(C(=O)NCC(=O)O)c(O)c2ccc(Oc3ccccc3)cc12	86.9%	95.5%	67.9%	69.9%	54.1%	115%	inactive	inactive
Oc1ccc(C=Cc2cc(O)cc(O)c2)cc1	49.1%	96.9%	40.6%	13%	240%	39.4%	11.8 µM (active)	6.62 µM (active)
NCc1c[nH]c(=S)n1[C@H]1CCc2c(F)cc(F)cc2C1	15.7%	12.9%	13.8%	4.48%	61.4%	34.2%	inactive	inactive
C[C@@H]1CCO[C@H]2Cn3cc(C(=O)NCc4ccc(F)cc4F)c(=O)c(O)c3C(=O)N12	55%	53.9%	38.3%	62.8%	58.3%	12.5%	inactive	inactive
CCCCC(C)(C)[C@H](O)C=C[C@H]1[C@H](O)CC(=O)[C@H]1CC=CCCCC(=O)O	76.7%	–	39.2%	75.8%	29.2%	11.7%	inactive	inactive
CNC(=O)c1c(-c2ccc(F)cc2)oc2cc(N(CCO)S(C)(=O)=O)c(C3CC3)cc12	4.82%	10.4%	14.1%	4.16%	64.5%	8.15%	inactive	inactive
COc1ccc(-c2cc(=O)c3c(O)cc(O[C@@H]4O[C@H](CO[C@@H]5O[C@@H](C)[C@H](O)[C@@H](O)[C@@H]5O)[C@@H](O)[C@H](O)[C@@H]4O)cc3o2)cc1O	30.1%	28.6%	33.2%	23.4%	93%	111%	inactive	inactive
COC1CCC(C(=O)c2ccc3nc4c(cc3c2)CCCO4)CC1 (stereo not drawn)	21.8%	31.2%	15.9%	11.8%	98%	85.9%	inactive	inactive
N#CC(c1ccnc(NCCc2cccnc2)n1)c1nc2ccccc2s1 (stereo not drawn)	4.46%	18.6%	15.5%	7.28%	9.41%	3.4%	inactive	inactive
O=C(O)CCNc1cc(N2CCc3ccccc3CC2)nc(-c2ccccn2)n1	19.7%	48.3%	20.6%	5.23%	158%	91.6%	inactive	inactive
Cc1ccc(NC(=O)c2cccc(N(C)C)c2)cc1NC(=O)c1ccc(O)cc1	35.6%	87.3%	55.2%	31.2%	81.9%	5.55%	inactive	inactive
O=C(CCCN1CCN(c2ccc(F)cc2)CC1)NC1c2ccccc2CSc2ccccc21 (stereo not drawn)	76%	–	80.9%	–	91.5%	58.7%	inactive	inactive
Cc1c(-c2cccc3c(CCCOc4cccc5ccccc45)c(C(=O)O)n(Cc4cccnc4)c23)c(COc2ccc(N3CCN([S+](=O)([O-])N(C)C)CC3)cc2)nn1C	5.78%	7.43%	15.4%	4.06%	121%	86.1%	inactive	inactive
CC1(C)C(N(O)C(=O)Nc2ccc(Cl)cc2)N(c2ccc(Cl)cc2)C(=O)N1CC(=O)NN=CC=Cc1ccc([N+](=O)[O-])o1 (stereo not drawn)	5.05%	9.75%	18.3%	7.55%	3.85%	2.85%	inactive	inactive
N#CC1(c2cccc(C(=O)Nc3cc(Oc4ccc5nc(NC(=O)C6CC6)sc5n4)ccc3F)c2Cl)CC1	14.7%	28.8%	30.3%	9.87%	7.3%	43.3%	inactive	inactive
Cc1ccc2c(=O)c3cccc(CC(=O)O)c3oc2c1C	95.5%	94%	76.8%	101%	78%	50.1%	inactive	inactive

Compound	parasite growth, % of DMSO control [1]	parasite growth remaining, % of DMSO control (lower = more inhibition) [2]	parasite growth, % of control (lower = inhibition) [3]	growth, % of control [4]	cell viability, % of control (lower = more cytotoxic) [5]	viability (% of control) [6]	Potency [7]	Potency [8]
CC1=C(C(=O)Nc2cc3cn[nH]c3cc2F)C(c2ccc(C(F)(F)F)cc2)CC(=O)N1 (stereo not drawn)	5.13%	8.5%	7.16%	5.72%	88.7%	58%	inactive	inactive
Cc1cccc2c1CC[C@H](CN1CCC(c3c(Cl)cccc3Cl)CC1)C[C@@H]2O	8.94%	–	25%	9.19%	140%	43.1%	inactive	inactive
CCC[C@H](N[C@@H](C)C(=O)N1[C@@H]2CCCC[C@H]2C[C@H]1C(=O)O)C(=O)OCC	69%	77.5%	41.1%	98.7%	64.1%	104%	inactive	inactive
CC(C)(F)C[C@H](N[C@@H](c1ccc(-c2ccc(S(C)(=O)=O)cc2)cc1)C(F)(F)F)C(=O)NC1(C#N)CC1	56.4%	64.3%	61%	68.4%	153%	99.1%	inactive	inactive
CNc1nc(-c2ccc3c(N)n[nH]c3c2)cc(N2C[C@@H](C(=O)NC3CCCCC3)CC[C@@H]2C)n1	5.06%	8.54%	11.4%	4.91%	6.94%	18.1%	inactive	inactive
CNC(=O)c1ccc2c(C(=Nc3cccc(CN(C)C)c3)c3ccccc3)c(O)[nH]c2c1	19.9%	–	15.2%	19%	4.19%	19.6%	inactive	inactive
CNc1nc(Nc2ccc(C(=O)N3CCOCC3)cc2OC)ncc1Cl	–	90.3%	56.9%	54.9%	103%	93.7%	inactive	inactive
CCCCCOC(=O)Nc1nc(=O)n([C@@H]2O[C@H](C)[C@@H](O)C2O)cc1F (stereo partly drawn)	253%	–	83.9%	171%	124%	102%	inactive	inactive
CC[C@H](NC(=O)[C@H](C)NC)C(=O)N1C[C@@H](O)C[C@H]1Cc1c(-c2[nH]c3cc(F)ccc3c2C[C@H]2C[C@H](O)CN2C(=O)[C@H](CC)NC(=O)[C@H](C)NC)[nH]c2cc(F)ccc12	4.9%	–	6.15%	6.85%	19.2%	7.23%	inactive	inactive
C[C@]12CC[C@@H]3c4ccc(O)cc4CC[C@H]3[C@H]1[C@@H](O)[C@@H](O)[C@H]2O	5.15%	–	7.28%	2.52%	218%	44.4%	inactive	inactive
C[C@@H]1[C@H](C)CC[C@]2(C(=O)O)CC[C@]3(C)C(=CC[C@@H]4[C@@]5(C)CC[C@H](O)C(C)(C)[C@H]5CC[C@]43C)[C@@H]12	–	55.6% [at 57.5 µM]	8% [at 57.5 µM]	3.02% [at 57.5 µM]	41.3% [at 92.2 µM]	29% [at 92.2 µM]	inactive	inactive
Nc1[nH]nc2nnc(-c3c(-c4ccccc4)nn4ccccc34)cc12	25%	–	46.8%	26%	5.31%	6.85%	inactive	inactive
CCCC1OC2C[C@@H]3[C@H]4CCC5=CC(=O)C=C[C@]5(C)[C@H]4C(O)C[C@]3(C)[C@]2(C(=O)CO)O1 (stereo partly drawn)	–	–	15.8%	5.33%	12.2%	11.8%	inactive	inactive
OC[C@H]1O[C@@H](O[C@H]2[C@@H](O)[C@@](O)(CO)O[C@@H]2CO)[C@H](O)[C@@H](O)[C@@H]1O	87.6%	–	79.8%	88%	137%	96.1%	inactive	inactive
CC(C)[C@H](O)C(=O)N[C@@H](C)C(=O)N[C@@H]1C(=O)N(C)CCc2ccccc21	13.3%	–	26.2%	17.8%	95.1%	95.1%	inactive	inactive
CCOC(=O)c1c(CSc2ccccc2)n(C)c2cc(Br)c(O)c(CN(C)C)c12	–	10.6%	12.1%	2.97%	164%	52.2%	inactive	inactive
CCCCCCOC(=O)N=C(N)c1ccc(NCc2nc3cc(C(=O)N(CCC(=O)OCC)c4ccccn4)ccc3n2C)cc1	–	28.2%	16%	7.43%	274%	17.1%	inactive	inactive
CO[C@H]1/C=C\O[C@@]2(C)Oc3c(C)c(O)c4c(O)c(c5c(nc6cc(C)ccn65)c4c3C2=O)NC(=O)C(C)=CC=C[C@H](C)[C@H](O)[C@@H](C)[C@@H](O)[C@@H](C)[C@H](OC(C)=O)[C@H]1C	11%	–	7.3%	5.21%	4.46%	32.4%	inactive	inactive
CC1=C(CC(=O)O)c2cc(F)ccc2C1=Cc1ccc(S(C)=O)cc1 (stereo not drawn)	79.1%	–	64.2%	52.4%	6.5%	7.86%	inactive	inactive
C[C@]12CCC3=C4CCC(=O)C=C4CC[C@@H]3[C@H]1CC[C@@]2(O)CC#N	–	97.5%	71%	93%	106%	107%	inactive	inactive
